Reference: the supplement of paper PMC8728848
Shown is part of a subset that was picked to be rich in the strongest signals.

What was measured:
Assay in all cases: glycan array binding signal (z-score within array); higher = stronger binding
Conditions in all cases: glycan notation: IUPAC condensed, linker removed
Fuc(a1-2)Gal(b1-3)GlcNAc = molecular target: Fuc(a1-2)Gal(b1-3)GlcNAc
Outline: (§1)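 Glycan array binding is given as a within-array Z-score, which can be read as non-binding when negative. The arrays, 3228 of them, came from the Consortium for Functional Glycomics database and were retained only where the protein sequence was available. Z-scores were averaged across arrays of the same protein sequence at different concentrations or buffers and across linkers.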

[1] = molecular target: Fuc(a1-2)Gal(b1-3)GlcNAc(b1-2)Man(a1-3)[Fuc(a1-2)Gal(b1-3)GlcNAc(b1-2)Man(a1-6)]Man(b1-4)GlcNAc(b1-4)GlcNAc
Outline: as §1

Fuc(a1-2)Gal(b1-4)Glc6S = molecular target: Fuc(a1-2)Gal(b1-4)Glc6S
Outline: as §1

[2] = molecular target: Fuc(a1-2)Gal(b1-4)GlcNAc(b1-3)Gal(b1-4)GlcNAc(b1-3)Gal(b1-4)GlcNAc
Outline: as §1

[3] = molecular target: Fuc(a1-2)Gal(b1-4)[Fuc(a1-3)]GlcNAc(b1-2)Man(a1-3)[Fuc(a1-2)Gal(b1-4)[Fuc(a1-3)]GlcNAc(b1-2)Man(a1-6)]Man(b1-4)GlcNAc(b1-4)GlcNAc
Outline: as §1

[4] = molecular target: Fuc(a1-2)[Gal(a1-3)]Gal(b1-4)GlcNAc(b1-2)Man(a1-3)[Fuc(a1-2)[Gal(a1-3)]Gal(b1-4)GlcNAc(b1-2)Man(a1-6)]Man(b1-4)GlcNAc(b1-4)GlcNAc
Outline: as §1

[5] = molecular target: Fuc(a1-3)[Gal3S(b1-4)]Glc6S
Outline: as §1

[6] = molecular target: Fuc(a1-3)[Gal3S(b1-4)]GlcNAc
Outline: as §1

[7] = molecular target: Fuc(a1-3)[Neu5Ac(a2-3)]Gal(b1-4)GlcNAc(b1-3)GalNAc
Outline: as §1

Gal(a1-3)Gal(b1-4)Glc = molecular target: Gal(a1-3)Gal(b1-4)Glc
Outline: as §1

[8] = molecular target: Gal(a1-3)Gal(b1-4)[Fuc(a1-3)]GlcNAc(b1-2)Man(a1-3)[Gal(a1-3)Gal(b1-4)[Fuc(a1-3)]GlcNAc(b1-2)Man(a1-6)]Man(b1-4)GlcNAc(b1-4)GlcNAc
Outline: as §1

[9] = molecular target: Gal(b1-3)[Fuc(a1-4)]GlcNAc(b1-2)Man(a1-3)[Gal(b1-3)[Fuc(a1-4)]GlcNAc(b1-2)Man(a1-6)]Man(b1-4)GlcNAc(b1-4)GlcNAc
Outline: as §1

Gal3S6S(b1-4)GlcNAc6S = molecular target: Gal3S6S(b1-4)GlcNAc6S
Outline: as §1

Gal6S(b1-4)GlcNAc6S = molecular target: Gal6S(b1-4)GlcNAc6S
Outline: as §1

[10] = molecular target: GalNAc(b1-3)Gal(a1-4)Gal(b1-4)GlcNAc(b1-3)Gal(b1-4)Glc
Outline: as §1

[11] = molecular target: GalNAc(b1-4)GlcNAc(b1-2)Man(a1-3)[GalNAc(b1-4)GlcNAc(b1-2)Man(a1-6)]Man(b1-4)GlcNAc(b1-4)GlcNAc
Outline: as §1

[12] = molecular target: GlcNAc(b1-3)[GlcNAc(b1-6)]GalNAc
Outline: as §1

[13] = molecular target: GlcNAc(b1-6)Gal(b1-4)GlcNAc
Outline: as §1

GlcNAc3Prop(b1-4)GlcNAc = molecular target: GlcNAc3Prop(b1-4)GlcNAc
Outline: as §1

[14] = molecular target: GlcNAc6S(b1-3)Gal(b1-4)GlcNAc
Outline: as §1

[15] = molecular target: Man(a1-2)Man(a1-2)Man(a1-6)[Man(a1-3)]Man
Outline: as §1

[16] = molecular target: Man(a1-2)Man(a1-3)[Man(a1-2)Man(a1-6)]Man
Outline: as §1

[17] = molecular target: Man(a1-3)[Man(a1-6)]Man(a1-6)[Man(a1-2)Man(a1-3)]Man(b1-4)GlcNAc(b1-4)GlcNAc
Outline: as §1

[18] = molecular target: Man(a1-3)[Man(a1-6)]Man(a1-6)[Man(a1-3)]Man(b1-4)GlcNAc(b1-4)GlcNAc
Outline: as §1

Neu5Ac(a2-3)Gal(b1-4)Glc = molecular target: Neu5Ac(a2-3)Gal(b1-4)Glc
Outline: as §1

[19] = molecular target: Neu5Ac(a2-3)Gal(b1-4)GlcNAc6S
Outline: as §1

[20] = molecular target: Neu5Ac(a2-3)Gal(b1-4)[Fuc(a1-3)]GlcNAc
Outline: as §1

[21] = molecular target: Neu5Ac(a2-3)Gal6S(b1-4)GlcNAc
Outline: as §1

[22] = molecular target: Neu5Ac(a2-3)Gal6S(b1-4)[Fuc(a1-3)]GlcNAc
Outline: as §1

[23] = molecular target: Neu5Ac(a2-3)[GalNAc(b1-4)]Gal(b1-4)GlcNAc
Outline: as §1

[24] = molecular target: Neu5Ac(a2-6)Gal(b1-4)GlcNAc(b1-3)Gal(b1-3)GlcNAc
Outline: as §1

[25] = molecular target: Neu5Ac(a2-6)Gal(b1-4)GlcNAc(b1-3)Gal(b1-4)GlcNAc
Outline: as §1

[26] = molecular target: Neu5Ac(a2-6)Gal(b1-4)GlcNAc(b1-3)Gal(b1-4)[Fuc(a1-3)]GlcNAc(b1-3)Gal(b1-4)[Fuc(a1-3)]GlcNAc
Outline: as §1

B1: StdA (Salmonella typhimurium), Q8Z3Z0 (protein)
chain: MAAAGMMYGASVFAADTTPTAGPFGSGKILFTGTITNSPCDIAPGDDAITVPFGQISYRKLNTANATTDSKPFTIHLQNCAFDPNETTIAGSAGKMSKVTVSFSGTADTSGKAYVSTGSAQHVGVQLLKGDNTSLITPNTPMPDGDAQQLQAGNNELNFFARLIALTDAATPGDVNASVTYTLKYL
Fuc(a1-2)Gal(b1-3)GlcNAc
  glycan array binding signal (z-score): -0.15
[1]
  glycan array binding signal (z-score): 10.3
Fuc(a1-2)Gal(b1-4)Glc6S
  glycan array binding signal (z-score): 0.205
[2]
  glycan array binding signal (z-score): 0.168
[3]
  glycan array binding signal (z-score): 2.3
[4]
  glycan array binding signal (z-score): -0.604
[5]
  glycan array binding signal (z-score): 6.5
[6]
  glycan array binding signal (z-score): 0.034
[7]
  glycan array binding signal (z-score): 4.78
Gal(a1-3)Gal(b1-4)Glc
  glycan array binding signal (z-score): 0.257
[8]
  glycan array binding signal (z-score): 4.97
[9]
  glycan array binding signal (z-score): 5.67
Gal3S6S(b1-4)GlcNAc6S
  glycan array binding signal (z-score): -0.494
Gal6S(b1-4)GlcNAc6S
  glycan array binding signal (z-score): -0.164
[10]
  glycan array binding signal (z-score): 0.837
[11]
  glycan array binding signal (z-score): 3.5
[12]
  glycan array binding signal (z-score): 0.036
[13]
  glycan array binding signal (z-score): 0.557
GlcNAc3Prop(b1-4)GlcNAc
  glycan array binding signal (z-score): -0.424
[14]
  glycan array binding signal (z-score): 1.03
[15]
  glycan array binding signal (z-score): -0.088
[16]
  glycan array binding signal (z-score): -0.749
[17]
  glycan array binding signal (z-score): -0.109
[18]
  glycan array binding signal (z-score): -0.131
Neu5Ac(a2-3)Gal(b1-4)Glc
  glycan array binding signal (z-score): -0.372
[19]
  glycan array binding signal (z-score): -0.404
[20]
  glycan array binding signal (z-score): -0.614
[21]
  glycan array binding signal (z-score): -0.214
[22]
  glycan array binding signal (z-score): -0.437
[23]
  glycan array binding signal (z-score): -0.022
[24]
  glycan array binding signal (z-score): -0.819
[25]
  glycan array binding signal (z-score): -0.14
[26]
  glycan array binding signal (z-score): 0.009
